# This is part of a sample that, as a whole, favours compounds with a hit. Of some 79,000 tested, about 15% had one in any assay. A number with no mark means an inactive call. Active and inactive are the calls of the source. Rule as the data show it: active = growth inhibition above about 70%; inactive = the rest.
# Assays:
# [1] = NCI Yeast Anticancer Drug Screen. Data for the rad52 strain (AID 147);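 also: 0% = growth of vehicle-treated control cultures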; settings: S. cerevisiae rad52 mutant growth inhibition, hits give high values
# Summary of the method: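 Growth of repair-deficient yeast cells was compared between compound-treated and vehicle-treated cultures to give percent inhibition.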
# [2] = NCI Yeast Anticancer Drug Screen. Data for the wt1 strain (AID 149);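 also: 0% = growth of vehicle-treated wt1 cultures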; settings: S. cerevisiae wt1 strain (SPY 50644) growth inhibition, hits give high values
# Summary of the method: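 Each compound is tested on wt1 yeast and the loss of growth versus vehicle gives the inhibition value.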
# [3] = NCI Yeast Anticancer Drug Screen. Data for the rad50EPP+ strain (AID 151);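 also: 0% = growth of vehicle-treated control cultures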; settings: S. cerevisiae rad50 mutant strain, hits give high values
# Summary of the method: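 Measured: growth inhibition of rad50EPP+ yeast. Reference: vehicle-treated controls. Screen uses strains with defined genetic alterations in DNA damage repair or cell cycle control.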
# [4] = NCI Yeast Anticancer Drug Screen. Data for the mgt1 strain (AID 153); settings: S. cerevisiae mgt1 mutant growth inhibition, hits give high values
# Summary of the method: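 Compounds were applied to mgt1 mutant yeast, and growth was then compared against vehicle-treated control cultures to give percent inhibition.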
# [5] = NCI Yeast Anticancer Drug Screen. Data for the rad50 strain (AID 155);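 also: 0% = growth of vehicle-only cultures of the same strain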; settings: S. cerevisiae rad50 strain growth inhibition, hits give high values
# Summary of the method: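 Vehicle-treated cultures provide the reference for the growth inhibition reported for compound-exposed, repair-deficient yeast.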
# [6] = NCI Yeast Anticancer Drug Screen. Data for the mec2-1 strain (AID 157); settings: S. cerevisiae mec2-1 strain, hits give high values
# Summary of the method: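 Compounds were applied to mec2-1 yeast cells. Their growth was then compared with that of vehicle-treated cultures to give growth inhibition.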
# [7] = NCI Yeast Anticancer Drug Screen. Data for the rad14 strain (AID 159);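 also: 0% = growth of vehicle-treated control cultures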; settings: S. cerevisiae rad14 strain growth inhibition, hits give high values
# Summary of the method: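 Inhibition of growth is reported for a repair-deficient yeast mutant following compound treatment, calculated relative to cultures that received vehicle.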
# [8] = NCI Yeast Anticancer Drug Screen. Data for the sgs1 mgt1 strain (AID 161);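 also: 0% = growth of cultures given vehicle only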; settings: S. cerevisiae sgs1 mgt1 strain, hits give high values
# Summary of the method: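 This yeast growth screen uses a strain with defined DNA-repair lesions; compound-treated growth is compared with vehicle-treated growth.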
# [9] = NCI Yeast Anticancer Drug Screen. Data for the CLN2oe strain (AID 163);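 also: 0% = growth of vehicle-only control cultures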; settings: S. cerevisiae CLN2oe strain, hits give high values
# Summary of the method: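 Cells of an engineered yeast line with disturbed cell-cycle regulation are treated with compound. Inhibition of growth is then calculated relative to the vehicle-treated reference.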
# [10] = NCI Yeast Anticancer Drug Screen. Data for the cln2 rad14 strain (AID 165);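 also: 0% = growth equal to vehicle treated cultures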; settings: S. cerevisiae cln2 rad14 strain, hits give high values
# Summary of the method: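 Strain: cln2 rad14 yeast, altered in cell cycle control and DNA damage repair. Read-out: growth inhibition vs vehicle.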
# [11] = NCI Yeast Anticancer Drug Screen. Data for the bub3 strain (AID 167); settings: S. cerevisiae bub3 mutant strain, hits give high values
# Summary of the method: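 Mutant yeast screening strain plus compound; vehicle-treated cultures serve as the 0% inhibition reference.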
# [12] = NCI Yeast Anticancer Drug Screen. Data for the wt2 strain (AID 169); settings: S. cerevisiae wt2 strain growth inhibition, hits give high values
# Summary of the method: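 Growth of compound-treated yeast is measured and expressed as inhibition relative to vehicle-only controls.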
# [13] = NCI Yeast Anticancer Drug Screen. Data for the mlh1 strain (AID 171);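 also: 0% = growth of vehicle-treated control cultures of the same strain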; settings: S. cerevisiae mlh1 strain growth inhibition, hits give high values
# Summary of the method: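 Test agents were incubated with yeast bearing a defined DNA damage repair or cell cycle control alteration; values are growth inhibition normalised to vehicle-treated cultures.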
# [14] = NCI Yeast Anticancer Drug Screen. Data for the sgs1 strain (AID 173);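 also: 0% = growth of vehicle-only control cultures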; settings: S. cerevisiae sgs1 mutant, hits give high values
# Summary of the method: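 Strain with an altered DNA repair or cell cycle pathway exposed to compound. Growth then measured. Value = inhibition versus vehicle control.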
# [15] = NCI Yeast Anticancer Drug Screen. Data for the mlh1 rad18 strain (AID 175); settings: S. cerevisiae mlh1 rad18 strain growth inhibition, hits give high values
# Summary of the method: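 A repair-deficient yeast strain is exposed to test compound, and growth is scored relative to vehicle-treated controls.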
# [16] = NCI Yeast Anticancer Drug Screen. Data for the rad18 strain (AID 177); settings: S. cerevisiae rad18 mutant growth inhibition, hits give high values
# Summary of the method: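 DNA-repair-defective yeast; compound treatment; growth inhibition scored against vehicle.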
# [17] = at 5.0 µM (retest, dose inferred, filed as 0.5)
# [18] = at 50.0 µM (retest, dose inferred, filed as 5.0)
structure (smiles),measurement,setting,value
COC(=O)NC1C(C)OC(OC2C/C=C(/C)C3C=CC4C(OC5CC(OC6CC(O)C(OC7CC(O)C(OC)C(C)O7)C(C)O6)C(O)C(C)O5)C(C)CC(C)C4C3(C)/C(O)=C3\C(=O)OC4(CC(C)C(CO)=CC4/C=C\2C)C3=O)CC1(C)[N+](=O)[O-] (stereo not drawn),growth inhibition,[1]; at 1.2 µM,15%
same,growth inhibition,[1]; at 3.7 µM,40%
same,growth inhibition,[1]; at 11.0 µM,41%
same,growth inhibition,[1]; at 33.0 µM,38%
same,growth inhibition,[1]; at 100.0 µM,21%
same,growth inhibition,[2]; at 1.2 µM,10%
same,growth inhibition,[2]; at 3.7 µM,22%
same,growth inhibition,[2]; at 11.0 µM,20%
same,growth inhibition,[2]; at 33.0 µM,22%
same,growth inhibition,[2]; at 100.0 µM,10%
same,growth inhibition,[3]; at 1.2 µM,10%
same,growth inhibition,[3]; at 3.7 µM,8%
same,growth inhibition,[3]; at 11.0 µM,11%
same,growth inhibition,[3]; at 33.0 µM,5%
same,growth inhibition,[3]; at 100.0 µM,11%
same,growth inhibition,[4]; at 1.2 µM,-7%
same,growth inhibition,[4]; at 3.7 µM,2%
same,growth inhibition,[4]; at 11.0 µM,-1%
same,growth inhibition,[4]; at 33.0 µM,8%
same,growth inhibition,[4]; at 100.0 µM,7%
same,growth inhibition,[5]; at 1.2 µM,5%
same,growth inhibition,[5]; at 3.7 µM,16%
same,growth inhibition,[5]; [17],23%
same,growth inhibition,[5]; at 11.0 µM,22%
same,growth inhibition,[5]; at 33.0 µM,21%
same,growth inhibition,[5]; [18],40%
same,growth inhibition,[5]; at 50.0 µM,5.7%
same,growth inhibition,[5]; at 100.0 µM,16%
same,growth inhibition,[6]; at 1.2 µM,2%
same,growth inhibition,[6]; at 3.7 µM,-5%
same,growth inhibition,[6]; [17],9%
same,growth inhibition,[6]; at 11.0 µM,-4%
same,growth inhibition,[6]; at 33.0 µM,5%
same,growth inhibition,[6]; [18],34%
same,growth inhibition,[6]; at 50.0 µM,-7.4%
same,growth inhibition,[6]; at 100.0 µM,-3%
same,growth inhibition,[7]; at 1.2 µM,13%
same,growth inhibition,[7]; at 3.7 µM,19%
same,growth inhibition,[7]; at 11.0 µM,14%
same,growth inhibition,[7]; at 33.0 µM,16%
same,growth inhibition,[7]; at 100.0 µM,13%
same,growth inhibition,[8]; [17],13%
same,growth inhibition,[8]; [18],27%
same,growth inhibition,[8]; at 50.0 µM,9.1%
same,growth inhibition,[9]; at 1.2 µM,27%
same,growth inhibition,[9]; at 3.7 µM,15%
same,growth inhibition,[9]; at 11.0 µM,20%
same,growth inhibition,[9]; at 33.0 µM,18%
same,growth inhibition,[9]; at 100.0 µM,28%
same,growth inhibition,[10]; [17],44%
same,growth inhibition,[10]; [18],33%
same,growth inhibition,[10]; at 50.0 µM,14.8%
same,growth inhibition,[11]; at 1.2 µM,22%
same,growth inhibition,[11]; at 3.7 µM,19%
same,growth inhibition,[11]; [17],34%
same,growth inhibition,[11]; at 11.0 µM,13%
same,growth inhibition,[11]; at 33.0 µM,9%
same,growth inhibition,[11]; [18],26%
same,growth inhibition,[11]; at 50.0 µM,10.7%
same,growth inhibition,[11]; at 100.0 µM,9%
same,growth inhibition,[12]; at 1.2 µM,-42%
same,growth inhibition,[12]; at 3.7 µM,-37%
same,growth inhibition,[12]; at 11.0 µM,-47%
same,growth inhibition,[12]; at 33.0 µM,-30%
same,growth inhibition,[12]; at 100.0 µM,-21%
same,growth inhibition,[13]; at 1.2 µM,-4%
same,growth inhibition,[13]; at 3.7 µM,5%
same,growth inhibition,[13]; at 11.0 µM,3%
same,growth inhibition,[13]; at 33.0 µM,3%
same,growth inhibition,[13]; at 100.0 µM,-2%
same,growth inhibition,[14]; at 1.2 µM,0%
same,growth inhibition,[14]; at 3.7 µM,-8%
same,growth inhibition,[14]; at 11.0 µM,-15%
same,growth inhibition,[14]; at 33.0 µM,-13%
same,growth inhibition,[14]; at 100.0 µM,-10%
same,growth inhibition,[15]; [17],27%
same,growth inhibition,[15]; [18],65%
same,growth inhibition,[15]; at 50.0 µM,10.6%
same,growth inhibition,[16]; at 1.2 µM,1%
same,growth inhibition,[16]; at 3.7 µM,17%
same,growth inhibition,[16]; at 11.0 µM,14%
same,growth inhibition,[16]; at 33.0 µM,14%
same,growth inhibition,[16]; at 100.0 µM,13%
CCOC1(c2cccc([N+](=O)[O-])c2)c2ccccc2Oc2ccccc21,growth inhibition,[1]; at 1.2 µM,0%
same,growth inhibition,[1]; at 3.7 µM,2%
same,growth inhibition,[1]; at 11.0 µM,4%
same,growth inhibition,[1]; at 33.0 µM,10%
same,growth inhibition,[1]; at 100.0 µM,19%
same,growth inhibition,[2]; at 1.2 µM,2%
same,growth inhibition,[2]; at 3.7 µM,1%
same,growth inhibition,[2]; at 11.0 µM,4%
same,growth inhibition,[2]; at 33.0 µM,2%
same,growth inhibition,[2]; at 100.0 µM,3%
same,growth inhibition,[3]; at 1.2 µM,3%
same,growth inhibition,[3]; at 3.7 µM,2%
same,growth inhibition,[3]; at 11.0 µM,11%
same,growth inhibition,[3]; at 33.0 µM,24%
same,growth inhibition,[3]; at 100.0 µM,19%
same,growth inhibition,[4]; at 1.2 µM,0%
same,growth inhibition,[4]; at 3.7 µM,-2%
same,growth inhibition,[4]; at 11.0 µM,0%
same,growth inhibition,[4]; at 33.0 µM,15%
same,growth inhibition,[4]; at 100.0 µM,0%
same,growth inhibition,[5]; at 1.2 µM,1%
same,growth inhibition,[5]; at 3.7 µM,0%
same,growth inhibition,[5]; [17],41%
same,growth inhibition,[5]; at 11.0 µM,4%
same,growth inhibition,[5]; at 33.0 µM,7%
same,growth inhibition,[5]; [18],69%
same,growth inhibition,[5]; at 50.0 µM,51.8%
same,growth inhibition,[5]; at 100.0 µM,9%
same,growth inhibition,[6]; at 1.2 µM,-3%
same,growth inhibition,[6]; at 3.7 µM,2%
same,growth inhibition,[6]; [17],3%
same,growth inhibition,[6]; at 11.0 µM,0%
same,growth inhibition,[6]; at 33.0 µM,7%
same,growth inhibition,[6]; [18],23%
same,growth inhibition,[6]; at 50.0 µM,26.4%
same,growth inhibition,[6]; at 100.0 µM,13%
same,growth inhibition,[7]; at 1.2 µM,0%
same,growth inhibition,[7]; at 3.7 µM,2%
same,growth inhibition,[7]; at 11.0 µM,5%
same,growth inhibition,[7]; at 33.0 µM,7%
same,growth inhibition,[7]; at 100.0 µM,10%
same,growth inhibition,[8]; [17],26%
same,growth inhibition,[8]; [18],60%
same,growth inhibition,[8]; at 50.0 µM,57.6%
same,growth inhibition,[9]; at 1.2 µM,-6%
same,growth inhibition,[9]; at 3.7 µM,-1%
same,growth inhibition,[9]; at 11.0 µM,0%
same,growth inhibition,[9]; at 33.0 µM,-1%
same,growth inhibition,[9]; at 100.0 µM,2%
same,growth inhibition,[10]; [17],12%
same,growth inhibition,[10]; [18],30%
same,growth inhibition,[10]; at 50.0 µM,3.8%
same,growth inhibition,[11]; at 1.2 µM,-1%
same,growth inhibition,[11]; at 3.7 µM,-2%
same,growth inhibition,[11]; [17],32%
same,growth inhibition,[11]; at 11.0 µM,3%
same,growth inhibition,[11]; at 33.0 µM,1%
same,growth inhibition,[11]; [18],77% (active)
same,growth inhibition,[11]; at 50.0 µM,51.7%
same,growth inhibition,[11]; at 100.0 µM,1%

# Source: PubChem BioAssay (NCI)
